# In PubChem BioAssay AID488857 (Sanford-Burnham Center for Chemical Genomics, 2010):
# In all, about 1,400 compounds went through this assay and about 560 (40%) were called active. So high a share suggests a set chosen from earlier hits. The list shows a part of the results. A number with no mark means an inactive call.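 Rule for the calls: active = mean inhibition over duplicate tests at 10 µM above 50%; inactive = the rest.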
# Assay: ASC/caspase-1 reporter retest in S. cerevisiae at one dose, specificity check for NALP1 project (AID 488857)
# Settings: S. cerevisiae ASC/Caspase-1, beta-galactosidase luminescence, 24 h; at 10 µM; stronger effect = higher value
row,Structure (SMILES),inhibition
1,COc1ccc(OC)c(N/C(=N/C(=S)Nc2ccccc2)Nc2nc(C)cc(C)n2)c1,34.1%
2,COCC(=O)n1nc(-c2ccc(Cl)cc2)nc1NCc1ccc(F)cc1,36.2%
3,COc1ccc2c(c1)CC/C(=C/c1ccco1)C2=O,68.5% (active)
4,CC[n+]1c(/C=C2\Sc3ccccc3N2C)ccc2cccc(C)c21,98.1% (active)
5,CN(C)c1ccc(/C=N/NC(=O)c2nnn(-c3nonc3N)c2CN(C)c2ccccc2)cc1,20.1%
6,O=C(CCl)Nc1cc(-c2ccccc2)nn1-c1ccccc1,78.5% (active)
7,O=C(Nc1cccc(O)c1)c1noc2c1CCc1ccccc1-2,87% (active)
8,CCC(C)c1ccccc1NC(=O)CN1CCN(C/C=C/c2ccccc2)CC1 (centres undefined),55% (active)
9,Cc1[nH]n(-c2ccccc2)c(=O)c1C(C[N+](=O)[O-])c1ccc(Cl)cc1 (centres undefined),87.4% (active)
10,CN1C(=O)CSc2ccc(NC(=O)N3CCN(c4ccccn4)CC3)cc21,40.5%
11,CCN(CC)c1ccc(/C=C2/SC(=O)N(C(C)C)C2=O)o1,71% (active)
12,CCCCNC(=O)COC(=O)c1ccc(Cl)c(S(N)(=O)=O)c1,37.4%
13,COC(=O)c1ccccc1NC(=O)C1CCCN(S(=O)(=O)c2ccc(OC)cc2)C1 (centres undefined),76.4% (active)
14,COCCn1c(SCC(=O)NC(=O)NC(C)(C)C)nc2ccccc21,40.6%
15,Cc1ccc2nc(Cl)c(C3CC(c4cccs4)=NN3C(=O)CCCC(=O)O)cc2c1 (centres undefined),30.2%
16,C(=C\c1nc(N2CCCCCC2)c2ccccc2n1)/c1ccccc1,85.2% (active)
17,C/C(=N\NC(=O)Nc1ccccc1)c1ccccc1,41.4%
18,c1ccc2c(Nc3nc(N4CCOCC4)c4ccccc4n3)cccc2c1,95% (active)
19,CC(C)(C)c1cc(C(=O)O)n[nH]1,-9.25%
20,C/C(=N/NC(=O)c1nnn(-c2nonc2N)c1COc1ccccc1)c1ccc(O)cc1,27.6%
21,COCCCNCCOc1cc(C(C)C)ccc1C,30.4%
22,CCOc1ccc(CNC(=O)c2cc3oc4ccccc4c3n2C)cc1,32.7%
23,O=[N+]([O-])c1ccc2nc(-c3ccccn3)[nH]c2c1,70% (active)
24,COc1ccc(Cc2ccc(OC)c(N)c2)cc1N,53.1% (active)
25,Cc1ccc(-n2nnnc2C(Cl)c2nnnn2-c2ccc(C)cc2)cc1,40.1%

row,Structure (SMILES),inhibition
1,O=[N+]([O-])/C(C(=C(Cl)Cl)N1CCN(Cc2ccccc2)CC1)=C1\NCCN1Cc1ccc(Cl)nc1,41.5%
2,COc1cc(/C=C2/CCc3ccccc3C2=O)cc(OC)c1OC,69.8% (active)
3,CCOC(=O)N/N=C/c1ccc(N(CC)CC)cc1O,72.5% (active)
4,COc1ccc(Nc2cc(C)c3ccc(O)cc3n2)cc1,98.1% (active)
5,Cc1cc(Cl)c(OCCCn2ccnc2)c(Br)c1,64.8% (active)
6,CCc1cccc(CC)c1NC(=S)NCCc1c(C)[nH]c2ccccc12,50.6% (active)
7,Cc1cccc(N/C=C/C(=C(C#N)C#N)N(C)C)c1,38.1%
8,O=C1C=CC(=O)N1CCCCCCN1C(=O)C=CC1=O,73.7% (active)
9,Cc1nc2nc3c(cn2n1)C(=O)CCC3,23.6%
10,COc1cccc(N2C(=O)C(O)=C(C(C)=O)C2c2ccc(OC)c(OC)c2)c1 (centres undefined),31%
11,Cc1ccc(C(=O)NCCSCc2ccccc2)cc1[N+](=O)[O-],52.2% (active)
12,C#C[C@]1(O)CC[C@H]2[C@@H]3CCC4=C(CCC(=O)C4)[C@H]3CC[C@@]21C,61.3% (active)
13,O=[N+]([O-])c1ccc(/C=N/NS(=O)(=O)c2ccc(Cl)cc2)o1,23.6%
14,Nc1c2c(nc3sc4c(c13)CCCCC4)CCCCC2,69% (active)
15,COc1cc(/C=C2\SC(=Nc3ccc(F)cc3)N(c3ccc(F)cc3)C2=O)ccc1OCC(=O)O,31.9%
16,CCOC(=O)C1CCCN(Cc2ccc(OCC)cc2)C1 (centres undefined),30.4%
17,CC(C)(C)OC(=O)NCCCCCc1nnc(SCc2ccccc2)o1,71.4% (active)
18,Cc1ccc(/C=N/Nc2ccnc3cc(Cl)ccc23)c(C)c1,55% (active)
19,CN(C)CCN(C(=O)/C=C/c1cccs1)c1nc2ccc(F)cc2s1,72% (active)
20,COc1cccc(NC(=O)Cn2cnc3sc(C)c(S(=O)(=O)N4CCCCC4)c3c2=O)c1,30.9%
21,CCn1c(C)[n+](CC(O)COCC2CC=CCC2)c2ccccc21 (centres undefined),41.3%
22,Cc1sc2nc(SCC(=O)NCc3ccco3)n(Cc3ccccc3)c(=O)c2c1C,23.5%
23,CCOc1cccc(N2C(=O)CC(N3CCN(c4ccc(S(=O)(=O)CC)cc4)CC3)C2=O)c1 (centres undefined),34.4%
24,Cc1cccc(N2Cc3ccccc3C2=NC(=O)c2ccc(Cl)nc2)c1,28.3%
25,O=C(Nc1cccc(-c2cn3ccccc3n2)c1)c1cccc(Cl)c1,58.9% (active)

row,Structure (SMILES),inhibition
1,Cc1ccc(S(=O)(=O)N(C(=O)c2ccncc2)c2ccc(OC(=O)c3ccncc3)c3ccccc23)cc1,26.1%
2,CC1(C)Cc2c(c(N3CCOCC3)nc3sc4c(NCCN5CCOCC5)nnnc4c23)CS1,37.6%
3,CC(=O)C1=C(O)C(=O)N(CCC(=O)O)C1c1ccc(Cl)cc1Cl (centres undefined),35.7%
4,Cc1cc(Br)ccc1OCCCCN1CCC(C)CC1,60.4% (active)
5,COc1ccccc1OCC(=O)N/N=C/C=C/c1ccc([N+](=O)[O-])o1,15.4%
6,COc1ccc2oc(=Nc3ccccc3)c(-c3nc4ccccc4[nH]3)cc2c1,59.1% (active)
7,CCC(C)c1ccc(OCCn2ccnc2)cc1 (centres undefined),73.5% (active)
8,COc1ccc(N(CCC#N)S(=O)(=O)c2ccc(Cl)cc2)cc1,26.1%
9,CC(CCc1ccccc1)NC(=O)c1cc2sccc2n1C (centres undefined),52% (active)
10,O=C1c2ccccc2C(=O)c2c1ncn2-c1ccccc1,45.6%
11,Clc1ccc(CO/N=C2\CCCc3nonc32)c(Cl)c1,52.5% (active)
12,CCN(C(=O)[C@@H]1CCCN1C(=O)c1cccs1)c1nc2cc(Cl)ccc2s1,62.6% (active)
13,O=C1C(Cl)=C(N2CCN(c3ccccc3[N+](=O)[O-])CC2)C(=O)c2ccccc21,68.8% (active)
14,CCCCC(C(=O)NC1CCCC1)N(Cc1ccco1)C(=O)Cn1nnc(-c2ccc(F)cc2)n1 (centres undefined),31.1%
15,CCOC(=O)c1ccc(N2C(=O)CC(N3CCCC(C)C3)C2=O)cc1 (centres undefined),49.7%
16,CCCCN(Cc1ccccc1)C(=O)C1CCN(Cc2sccc2C)CC1,45.2%
17,COc1ccc(Cc2nnc(SC)[nH]c2=O)cc1,20.1%
18,CSc1ccc(/C=C/C(=O)c2ccc(NC(C)=O)cc2)cc1,75.5% (active)
19,CC(C)Sc1nnc([C@H](Cc2ccccc2)NC(=O)OC(C)(C)C)o1,41.7%
20,CCCCNc1nc2ccccc2[nH]1,31.2%
21,COc1ccc(C(=O)/C=C/Nc2ccc([N+](=O)[O-])cc2C)c(OC)c1,28.5%
22,Cc1nc2c(=O)n(C)c(=O)n(C)c2nc1Cl,25.6%
23,O=C(Nc1ccc(Nc2ccccc2)cc1)C(Cl)Cl,76.3% (active)
24,O=C(NC(=S)Nc1cccnc1)c1cc2ccccc2o1,69.7% (active)
25,O=C(N/N=C/c1ccc2nccnc2c1)c1ccccc1O,36%

row,Structure (SMILES),inhibition
1,CC(C)CC(=O)N1CCN(c2ccc([N+](=O)[O-])cc2Cl)CC1,39.9%
2,C/C(=N\NC(=O)Cc1csc(N2CCOCC2)n1)c1ccccc1,29.2%
3,O=S(=O)(NC1CCCCC1)c1ccc(F)c2ccccc12,57.7% (active)
4,O=C(NCCCN1CCc2ccccc2C1)Nc1ccc(Br)cc1,43.3%
5,Cc1cc(/C=C2/SC(=S)N(c3ccc([N+](=O)[O-])cc3)C2=O)c(C)n1-c1cccnc1,37.3%
6,Cn1c(/C(C#N)=C/C2CC=CCC2)nc2ccccc21 (centres undefined),45.5%
7,CCOc1ccccc1C1CC(=O)NC(SCC(=O)Nc2nccs2)=C1C#N (centres undefined),10.7%
8,O=C(c1ccc(COc2ccccc2Br)cc1)N1CCCCC1,52.2% (active)
9,CCC(=O)N(Cc1cc2c(C)ccc(C)c2[nH]c1=O)C1CCCCC1,36.8%
10,Cc1ccc(C(=O)O)cc1N=Cc1cc(Br)cc(Br)c1O,83.5% (active)
11,Cc1n[nH]c(C)c1S(=O)(=O)N1CCN(C2CCCCC2)CC1,32.4%
12,CCN1CCN(C(=S)Nc2ccc(Cl)c(Cl)c2)CC1,22.7%
13,CCOC(=O)c1c(C)[nH]c(C(=O)COC(=O)c2oc3ccccc3c2C)c1C,31.9%
14,CCOC(=O)NC1(NCc2ccccc2)Oc2ccccc2O1,38.3%
15,CCOC(=O)c1c(C)c(C(=O)NCCCOC(C)C)c(C)n1C,26.7%
16,CNc1ccccc(-c2ccc3ccccc3n2)c1=O,39.4%
17,CC(=O)N1CC[n+]2c(-c3ccc(Cl)cc3Cl)csc21,23.9%
18,CSc1ccc(/C=C/C(=O)c2ccc(O)cc2)cc1,81.2% (active)
19,Cc1ccc(S(=O)(=O)NCC(=O)N(CC(=O)NC(C)(C)C)Cc2cccs2)cc1,34.8%
20,CN(c1ccccc1)c1ccc(/C=C/[N+](=O)[O-])cc1,96.7% (active)
21,CC1CCN(CCOc2ccc(OCc3ccccc3)cc2)CC1,59.3% (active)
22,CCn1c(SCC(=O)Nc2oc(-c3ccccc3)c(-c3ccccc3)c2C#N)nnc1-c1cc(OC)cc(OC)c1,25.9%
23,COc1ccc(C(=O)/C=C/c2ccc(OC)c(CN3CCOCC3)c2)cc1,66% (active)
24,O=C(CSc1nnnn1C1CCCCC1)N1c2ccccc2Sc2ccccc21,39.5%
